RXFP1 agonist – qHTS Assay for Agonists of the Relaxin Receptor RXFP1; Relaxin receptor 1 (Homo sapiens), Q9HBX9; HEK293T-RXFP1 cAMP TR-FRET, 30 min; response scale: percent of porcine relaxin response, buffer zero; Potency, µM (titrated, usually from 57.5 µM), actives largely listed as activators; 370,000 tested, 0.3% active; AID 2676, 2010; note: nearly all actives have a fitted effect of over 60% in size
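HEK293T cells stably expressing RXFP1 were pretreated with the PDE4 inhibitor Ro 20174, exposed to compounds for 30 min at 37C, lysed, and cAMP was read by TR-FRET. Data normalized to buffer (basal) and 29 nM porcine relaxin (100%).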
RXFP1 antag – qHTS Assay for Antagonists of the Relaxin Receptor RXFP1 | HEK293-RXFP1, relaxin-stimulated cAMP HTRF, 30 min; hits give low values | activity change, negative = inhibition, % at 57.5 µM | 350,000 tested, 0.59% active | AID 1259400, 2018;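 active = activity change of -60% or lower, but not beyond a set lower limit; inconclusive = change between -60% and -40%, or beyond the set limit; inactive = change above -40%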
BCR signal inh – qHTS Assay to Find Inhibitors of Chronic Active B-Cell Receptor Signaling. Potency, µM (highest dose often 46.1 µM), actives largely listed as inhibitors. ABC-DLBCL IkBa-CBG/CBR reporter, luminescence ratio, 4 h. 340,000 tested, 0.05% active; active = well fitted inhibition curve with a large enough effect in the signal ratio, with a control signal flat, not every such curve was filed as active; inconclusive = small, poorly fitted or top-dose-only effect, or effect the other way, or a change in a side signal; the % refers to the signal ratio
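TMD8 human ABC-DLBCL cells with doxycycline-inducible IκBα–green luciferase fusion and unfused red luciferase, in 0.5% FBS medium; compounds up to 46 uM, 4 h at 37C. Green/red luminescence ratio, filter-overlap corrected, fitted to concentration-response curves.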
B2AR arrestin – qHTS assay of beta-arrestin-biased ligands of beta2-adrenergic receptor. Beta-2 adrenergic receptor (Homo sapiens), P07550. beta-arrestin recruitment to beta2AR, cell-based reporter. Potency, µM (doses to about 46.1 µM), usual class: activators. 330,000 tested, 0.02% active; note: nearly all actives have a fitted effect of over 65% in size
Target sequence (P07550 whole entry, looked up): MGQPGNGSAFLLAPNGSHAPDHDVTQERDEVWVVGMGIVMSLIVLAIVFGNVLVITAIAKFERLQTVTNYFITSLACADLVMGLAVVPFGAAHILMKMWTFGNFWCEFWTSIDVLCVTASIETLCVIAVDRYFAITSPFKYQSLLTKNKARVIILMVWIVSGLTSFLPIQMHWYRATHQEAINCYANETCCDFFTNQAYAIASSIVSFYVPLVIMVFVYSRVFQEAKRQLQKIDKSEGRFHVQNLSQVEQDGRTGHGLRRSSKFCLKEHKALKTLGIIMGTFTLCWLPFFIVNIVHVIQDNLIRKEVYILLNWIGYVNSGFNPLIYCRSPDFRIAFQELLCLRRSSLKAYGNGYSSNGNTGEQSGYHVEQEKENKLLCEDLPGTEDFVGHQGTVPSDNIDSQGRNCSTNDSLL
A number is an active result; 0 = inactive; ? = inconclusive; - = no result given; [ ] = remark or other dose. Rows were chosen to be rich in hits. Some 0.59% of all compounds tested hit in one or more screens of this group. Unless noted, calls come from the whole dose curve; as a rule, active = well fitted activation curve with a large enough effect; inconclusive = small, poorly fitted or top-dose-only effect; inactive = flat fitted curve, though single readings scatter.

SMILES | RXFP1 agonist | RXFP1 antag | BCR signal inh | B2AR arrestin
CCN(CC)c1ccc(N=Cc2ccccc2[N+](=O)[O-])cc1 | 0 | -68 | 0 | 0
CC(=O)CSc1nc(N)c(C#N)c(-c2cccs2)c1C#N | 0 | 0 | ? | 0
Cn1c(/C=C/c2ccccc2)nc2ccccc21 | 0 | 0 | ? | 0
Cc1ccc(C)c(N2CCN(C(=O)CCn3c(=S)[nH]c4cc5c(cc4c3=O)OCO5)CC2)c1 | 0 | -68.1 | 0 | 0
Cc1cc(NC(=O)CSc2ncnc3c2cnn3-c2ccccc2)no1 | 0 | 0 | 0 | 0
COc1ccccc1/C=C1\SC(=S)N(Nc2nc(C)cc(C)n2)C1=O | 0 | 0 | ? | 0
CCC(=O)NC(Nc1sc2c(c1C(=O)OC)CCC2)C(Cl)(Cl)Cl (stereo not given) | 0 | - | ? | 0
Cc1cn([C@H]2C[C@H](F)[C@@H](CO)O2)c(=O)[nH]c1=O | - | 0 | - | -
Cc1ccc(-c2csc(Nc3ccccn3)n2)cc1 | 0 | 0 | ? | 0
CC1=NN(c2ccccc2)C(=O)C1C=Nc1ccc(N(C)C)cc1 (stereo not given) | 0 | -68.9 | 0 | 0
COc1ccc(-c2cc(C(F)(F)F)nc(SCC(=O)NCc3ccc(Cl)cc3)n2)cc1 | ? | 0 | - | -
O=C(CCCn1c(=S)[nH]c2ccccc2c1=O)N1CCN(c2cccc(Cl)c2)CC1 | 0 | -89.0 | ? | 0
Fc1ccc(CN2CCN(C(c3ccccc3)c3ccccc3)CC2)cc1 | 0 | 0 | 0 | 0
O=C(c1cc(O)c(O)c(O)c1)c1ccc(O)c(O)c1O | - | 0 | - | -
CN1CCN(Cc2cc(COCc3ccccc3)c3cccnc3c2O)CC1 | 0 | 0 | ? | 2.51µM
O=C(COC(=O)c1ccc(Br)cc1)Nc1cccnc1Cl | 0 | 0 | 0 | 0
O=C(N/N=C1\CCCCc2ccccc21)c1ccccn1 | 0 | -64.8 | ? | 0
COc1ccc(NC(C)=O)c(C)c1 | 0 | 0 | 0 | 0
Cc1cccc(NC(=O)c2cc(NC(=O)C3CCCCC3C(=O)O)ccc2Cl)n1 (stereo not given) | 0 | 0 | 0 | 0
O=C(CCCn1c(=S)[nH]c2cc3c(cc2c1=O)OCO3)NCc1cccc(Cl)c1 | ? | -103 | 0 | 0
CCN(CC)c1ccc2nc3c4ccccc4c(=O)cc-3oc2c1 | 0 | 0 | 0 | 0
Cc1ccc2c(c1C)-c1c(ccc(C)c1C)C(=O)C2=O | - | -68.7 | - | -
CCCSc1nnc(NC(=O)CSc2sc3c(O)cc(=O)[nH]c3c2C#N)s1 | 0 | 0 | 0 | 0
CC/C=C(/C(=O)N[C@@H]1C(=O)N2C(C(=O)OCOC(=O)C(C)(C)C)=C(COC(N)=O)CS[C@H]12)c1csc(N)n1 | - | 0 | - | -
COc1ccc(NC(=O)Cn2c(=O)oc3cc(S(=O)(=O)NC4CCCC4)ccc32)cc1OC | 0 | 0 | 0 | -
SMILES | RXFP1 agonist | RXFP1 antag | BCR signal inh | B2AR arrestin
COC(=O)c1c(NC(NC(=O)C(C)(C)C)C(Cl)(Cl)Cl)sc2c1CCC2 (stereo not given) | 0 | -81 | 0 | 0
CCCC(=O)Nc1ncnc2c1ncn2[C@@H]1O[C@@H]2COP(=O)(O)O[C@H]2[C@H]1OC(=O)CCC | 0.16µM | - | ? | 0
CCOC(=O)c1cc(-c2ccc(OC)cc2)n(CCC(=O)NC2CCCCC2)c1C | 0 | ? | 0 | -
O=C(N/N=C/c1cc(Br)c(Br)o1)c1cc2ccccc2o1 | 0 | -63.3 | 0 | 0
Cc1c(C(=O)/C=C/N(C)C)nnn1-c1ccc(Cl)cc1Cl | 0 | -64.0 | 0 | 0
CCC1C(=NO)C(CC)C(c2ccccc2)NC1c1ccccc1 (stereo not given) | 0 | -74.3 | 0 | 0
CCc1cc(=O)oc2cc(C)cc(O)c12 | ? | - | ? | 0
C/C(=N\NC(=O)c1c(C)nc2ccccn12)c1ccc(C(C)(C)C)cc1 | 0 | 0 | 0 | 0
COc1cc([N+](=O)[O-])c2ncsc2c1 | 0 | 0 | 0 | 0
COc1cc(OC)c(NC(=O)N2CCCn3nc(C)cc32)cc1Cl | 0 | 0 | - | -
CN(CC(=O)Nc1ccc(F)c(F)c1F)C(=O)CCc1nc2sc3c(c2c(=O)[nH]1)CCCC3 | 0 | -63 | 0 | 0
CC(C)NC(=O)COC(=O)c1ccc(S(=O)(=O)N2CCCC2)cc1 | 0 | -98 | 0 | 0
Oc1c(CN2CCCCC2)cc(Br)c2cccnc12 | 0 | - | ? | 0
Cc1ccc(NC(=O)c2cccc3c(=O)c4c([nH]c23)CCCC4)c(C)c1 | 0 | 0 | - | -
CCOc1ccc(S(=O)(=O)NCCc2sc3nc(-c4ccc(F)cc4)nn3c2C)cc1 | 0 | 0 | ? | -
CCc1cccc2c(CCO)c[nH]c12 | - | 0 | - | -
C=C(C)Cn1c(CCn2c3ccccc3c3ccccc32)n[nH]c1=S | 0 | -65 | 0 | 0
Cn1cc(/C=N/n2cnc3scc(-c4ccc(Cl)cc4)c3c2=O)c2ccccc21 | 0 | 0 | 3.5µM | 0
CC1=NN(C(N)=S)C(=O)C1N=Nc1c(C)cc(C)cc1C (stereo not given) | 0 | 0 | 0 | ?
CCCCOc1cccc(C2/C(=C(/O)c3ccc4c(c3)CC(C)O4)C(=O)C(=O)N2CCN2CCOCC2)c1 (stereo not given) | 28.2µM | 0 | 0 | 0
CC(C)(C)c1ccc(C(=O)/C(C#N)=C/c2cccs2)cc1 | 0 | -87 | 0 | 0
COc1ccc(C(=O)c2cn(Cc3cccc(C)c3)c3cc4c(cc3c2=O)OCCO4)cc1OC | 0 | -81.5 | - | -
COc1cc(/C=N/NC(=O)NC2CCCCC2)ccc1O | 0 | 0 | 12.6µM | 0
Cc1c(N2CCCC2)cc2c(c1N)C(C)(C)CC2(C)C | 0 | -70.7 | 0 | 0
O=C(Nc1ccc(C(F)(F)F)cc1)C1(c2ccccc2)CC1 | 0 | -63 | 0 | 0
SMILES | RXFP1 agonist | RXFP1 antag | BCR signal inh | B2AR arrestin
NC(=S)NN=Cc1nccc2ccccc12 | - | -76 | - | -
CC(C)C(=O)Nc1cccc(C2CN3CCSC3=N2)c1 (stereo not given) | - | 0 | - | -
O=C(NCCOCCn1c(=O)oc2ccccc21)Nc1ccc(F)cc1F | 0 | - | - | -
CCCn1c(SCC(=O)Nc2ccc(NC(=O)CC)cc2)nc2c1c(=O)n(C)c(=O)n2C | 20µM | 0 | 0 | 0
CNc1ccc(/C=C(\C#N)C(=O)Nc2ccccn2)cc1[N+](=O)[O-] | 17.8µM | 0 | ? | 0
O=C(N/N=C/c1cc2c3c(c1O)CCCN3CCC2)c1ccccc1O | 0 | -76.2 | ? | 0
COc1ccc(CCN2CC(C(=O)NCC(c3ccccc3)N(C)C)CC2=O)cc1OC (stereo not given) | - | -90 | 0 | 0
COc1cc(C(=O)NCC(=O)N2CCN(S(=O)(=O)c3ccccc3)CC2)cc(OC)c1OC | 0 | -63.9 | 0 | 0
Oc1c(C=Nc2ccccc2)sc2ccccc12 | 0 | -70 | 0 | 0
CC(C)CCOc1ccc(Cn2c(=O)oc3ccccc32)cc1 | 0 | 0 | - | -
